# Unmarked numbers belong to inactive results. Results filed as inconclusive are left out. A call without a number means that no potency is given here. The source made the active and inactive calls. Unless noted, calls follow the shape of the dose curve; as a rule, active = well fitted curve in the direction sought with a large enough effect in the repeat runs; inconclusive = weak or mixed curves; inactive = flat fitted curve, though single readings scatter.
# Tests used:
# [1] = qHTS assay to test for compound auto fluorescence at 535 nm (green) in HEK293 cells (AID 720680)
# [2] = qHTS assay to test for compound auto fluorescence at 460 nm (blue) in HEK293 cell free culture (AID 720681)
# Procedure, shortened: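 Compounds were added to cell-free DMEM with 10% FBS and fluorescence read directly. The blue channel used 405 nm excitation and 460 nm emission, with triamterene as the reference fluorophore.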
# [3] = qHTS assay to test for compound auto fluorescence at 535 nm (green) in HEK293 cell free culture (AID 720682)
# Procedure, shortened: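 Compounds were pin-transferred into cell-free DMEM with 10% FBS, and green fluorescence was read at excitation 485 nm and emission 535 nm. Intensities were expressed as fluorescein-equivalent values.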
# [4] = qHTS assay to test for compound auto fluorescence at 590 nm (red) in HEK293 cell free culture (AID 720683)
# Procedure, shortened: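 Cell-free wells of DMEM with 10% FBS received compound, and intrinsic fluorescence was read at excitation/emission 540/590 nm. Values expressed as equivalence to Rose Bengal sodium.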
# [5] = qHTS assay to test for compound auto fluorescence at 590 nm (red) in HepG2 cell free culture (AID 720684)
# Procedure, shortened: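 Compounds are added to culture medium (MEM, 10% FBS) lacking cells, then fluorescence is read at excitation 540 nm, emission 590 nm, with Rose Bengal sodium as the equivalency standard.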
# [6] = qHTS assay to test for compound auto fluorescence at 460 nm (blue) in HepG2 cell free culture (AID 720685)
# Procedure, shortened: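 Compound (23 nL) or DMSO pinned into cell-free MEM with 10% FBS; blue fluorescence read at 405/460 nm excitation/emission, expressed as auto-fluorescence equivalency to triamterene.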
# [7] = qHTS assay to test for compound auto fluorescence at 535 nm (green) in HepG2 cell free culture (AID 720686)
# [8] = qHTS assay to test for compound auto fluorescence at 460 nm (blue) in HepG2 cells (AID 720687)
# Procedure, shortened: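 HepG2 cells in MEM with 10% FBS, attached overnight at 37 C, were exposed to compound or DMSO for 1 hr at 37 C, 5% CO2. Blue fluorescence was read at 405/460 nm, with triamterene as reference fluorophore.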
# [9] = molecular target: Glucocorticoid receptor (Homo sapiens) (UniProt P04150); test: qHTS assay to identify small molecule agonists of the glucocorticoid receptor (GR) signaling pathway (AID 720691; active = well fitted activation curve with a large enough effect in the signal ratio in the repeat runs, not every such curve was filed as active; the % refers to the signal ratio)
# Sequence of Glucocorticoid receptor (Homo sapiens) (P04150 whole entry, looked up): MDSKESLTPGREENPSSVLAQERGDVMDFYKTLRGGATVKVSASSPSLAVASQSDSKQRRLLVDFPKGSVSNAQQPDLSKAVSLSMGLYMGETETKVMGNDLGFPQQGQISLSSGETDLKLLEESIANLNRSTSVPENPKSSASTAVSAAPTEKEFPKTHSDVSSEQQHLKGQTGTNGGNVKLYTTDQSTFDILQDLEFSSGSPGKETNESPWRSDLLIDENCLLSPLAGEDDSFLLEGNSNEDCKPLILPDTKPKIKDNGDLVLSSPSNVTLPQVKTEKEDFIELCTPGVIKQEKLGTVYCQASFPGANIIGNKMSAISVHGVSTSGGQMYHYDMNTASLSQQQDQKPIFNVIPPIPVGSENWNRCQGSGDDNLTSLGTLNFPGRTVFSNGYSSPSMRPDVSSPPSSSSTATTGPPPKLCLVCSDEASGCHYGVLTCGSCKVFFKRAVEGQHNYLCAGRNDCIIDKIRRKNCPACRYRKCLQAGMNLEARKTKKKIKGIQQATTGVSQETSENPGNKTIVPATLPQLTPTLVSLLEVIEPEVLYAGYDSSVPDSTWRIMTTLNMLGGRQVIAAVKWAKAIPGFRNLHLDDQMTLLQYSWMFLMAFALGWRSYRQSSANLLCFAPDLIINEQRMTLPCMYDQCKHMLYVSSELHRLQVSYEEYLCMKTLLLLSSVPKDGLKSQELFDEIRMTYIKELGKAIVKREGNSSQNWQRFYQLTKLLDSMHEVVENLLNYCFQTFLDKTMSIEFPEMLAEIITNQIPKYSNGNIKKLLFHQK
# Procedure, shortened: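 GR-bla HeLa cells carrying a GRE-driven beta-lactamase reporter, exposed to compounds for 18 h at 37 C. Reporter activation read as fluorescence after 2 h with LiveBLAzer B/G FRET substrate at room temperature.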
# [10] = molecular target: Glucocorticoid receptor (Homo sapiens) (UniProt P04150); test: qHTS assay to identify small molecule antagonists of the glucocorticoid receptor (GR) signaling pathway (AID 720692; active = well fitted inhibition curve with a large enough effect in the signal ratio in the repeat runs, not every such curve was filed as active; the % refers to the signal ratio; also: potency is read from the fitted curve at half-maximal effect)
# Procedure, shortened: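 GR-bla HeLa cells carrying a GRE-driven beta-lactamase reporter received compound after 4 h plating, then dexamethasone (5 nM final). After 18 h at 37C, the FRET substrate was loaded for 2 h at room temperature and fluorescence read.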
SMILES,outcome [1],outcome [2],outcome [3],outcome [4],outcome [5],outcome [6],outcome [7],outcome [8],outcome [9],Potency [10]
C=CC(=O)OCC(C)C,inactive,inactive,inactive,inactive,inactive,inactive,inactive,inactive,inactive,–
CCCCCCCCCCOC(=O)c1ccccc1C(=O)OCCCCCCCCCC,inactive,inactive,inactive,inactive,inactive,inactive,inactive,inactive,inactive,–
CCCCc1c(C)nc(NCC)nc1OS(=O)(=O)N(C)C,inactive,inactive,inactive,inactive,inactive,inactive,inactive,inactive,inactive,–
CO/N=C(/C(=O)OC)c1ccccc1COc1ccccc1C,inactive,inactive,inactive,inactive,inactive,inactive,inactive,inactive,inactive,–
COP(=S)(Oc1cc(Cl)c(Br)cc1Cl)c1ccccc1 (centres undefined),inactive,inactive,inactive,inactive,inactive,inactive,inactive,inactive,inactive,–
Cc1ccccc1CCl,inactive,inactive,inactive,inactive,inactive,inactive,inactive,inactive,inactive,–
BrCC(Br)C1CCC(Br)C(Br)C1 (centres undefined),inactive,inactive,inactive,inactive,inactive,inactive,inactive,inactive,inactive,–
Clc1ccc(C2(Cn3cncn3)CC(Br)CO2)c(Cl)c1 (centres undefined),inactive,inactive,inactive,inactive,inactive,inactive,inactive,inactive,inactive,–
COC(=O)C(Br)CBr (centres undefined),inactive,inactive,inactive,inactive,inactive,inactive,inactive,inactive,inactive,inactive
CCCCN(N=O)C(=N)N[N+](=O)[O-],inactive,inactive,inactive,inactive,inactive,inactive,inactive,inactive,inactive,–
CS/C(C)=N/OC(=O)N(C)SN(C)C(=O)O/N=C(\C)SC,inactive,inactive,inactive,inactive,inactive,inactive,inactive,inactive,inactive,–
CN(C)c1ccc(N(C)C)cc1,inactive,inactive,inactive,inactive,inactive,inactive,inactive,inactive,inactive,–
O=C(N[C@H](c1ccccc1)[C@@H]1CN2CCC1CC2)c1c(Cl)ccc(C(F)(F)F)c1Cl,inactive,inactive,inactive,inactive,inactive,inactive,inactive,inactive,inactive,inactive
CN1C(=O)NC(=O)C(C)(C2=CCCCC2)C1=O (centres undefined),inactive,inactive,inactive,inactive,inactive,inactive,inactive,inactive,inactive,inactive
O=C1CN=C(c2ccccc2)c2cc(Cl)ccc2N1CC1CC1,inactive,inactive,inactive,inactive,inactive,inactive,inactive,inactive,inactive,45.8 µM (active)
CCCCCCCCOC(=O)c1ccc(C(=O)OCCCCCCCC)c(C(=O)OCCCCCCCC)c1,inactive,inactive,inactive,inactive,inactive,inactive,inactive,inactive,inactive,inactive
CCOP(O)OCC,inactive,inactive,inactive,inactive,inactive,inactive,inactive,inactive,inactive,inactive
CC(=O)C(C)(C)C,inactive,inactive,inactive,inactive,inactive,inactive,inactive,inactive,inactive,inactive
COP(=S)(OC)Oc1cc(Cl)c(I)cc1Cl,inactive,inactive,inactive,inactive,inactive,inactive,inactive,inactive,inactive,24.5 µM (active)
ClP(Cl)(Cl)(Cl)Cl,inactive,inactive,inactive,inactive,inactive,inactive,inactive,inactive,inactive,inactive
C=CC[C@]1(O)CC[C@H]2[C@@H]3CCC4=CC(=O)CCC4=C3C=C[C@@]21C,inactive,inactive,inactive,inactive,inactive,inactive,inactive,inactive,inactive,0.301 µM (active)
C/C=C/C=O,inactive,inactive,inactive,inactive,inactive,inactive,inactive,inactive,inactive,inactive
CC(O)(CS(=O)(=O)c1ccc(F)cc1)C(=O)Nc1ccc(C#N)c(C(F)(F)F)c1 (centres undefined),inactive,inactive,inactive,inactive,inactive,inactive,inactive,inactive,inactive,inactive
S=C=NCc1ccccc1,inactive,inactive,inactive,inactive,inactive,inactive,inactive,inactive,inactive,inactive
C[C@H]1CNCCc2ccc(Cl)cc21,inactive,inactive,inactive,inactive,inactive,inactive,inactive,inactive,inactive,inactive
